Screens: PubChem BioAssay, National Center for Advancing Translational Sciences (NCATS)
AMA1 RON2 block: AMA1-RON2 (P. falciparum) interaction inhibition; AlphaScreen AMA1-biotinylated RON2 peptide binding; Potency, µM (highest dose often 58.2 µM), without a hit: at the highest dose activity change, negative = inhibition, usual class: inhibitors; 360,000 tested, 0.2% active; AID 720542;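 note: 0% = vehicle wells and -100% = peptide control; nearly all actives have a fitted effect of over 45% in size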
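AMA1 (3D7) with his tag at 25 nM final met compounds first, then biotinylated RON2 peptide at 25 nM; detection used donor plus acceptor beads, 10 µg/mL apiece, read by AlphaScreen after 30 min at room temperature.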
Pf growth 96h: P. falciparum growth inhibition at 96 hour, primary screen for plastid delayed-death inhibitors; P. falciparum luciferase reporter growth, 96 h; Potency, µM (series often up to 28.7 µM), without a hit: at the highest dose activity change, negative = inhibition, hits mostly inhibitors; 320,000 tested, 6.9% active; note: % is set by controls: 0 for no effect and ±100 for the full control effect
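Two parasite generations (96 h, 37 C, 5% CO2) of compound exposure in infected erythrocytes (0.05% parasitemia, 2% hematocrit). Luciferase-reporter P. falciparum; decreased luminescence indicates inhibited growth, aimed at apicoplast-acting delayed death.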
Pf growth 48h: P. falciparum growth inhibition at 48 hours (one generation); P. falciparum luciferase growth in erythrocytes, 48 h; 310,000 tested, 5.9% active; Potency, µM (series often up to 28.7 µM), without a hit: at the top dose activity change, negative = inhibition, actives largely listed as inhibitors; note: % is set by controls: 0 for no effect and ±100 for the full control effect
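In quantitative HTS format, infected erythrocytes bearing luciferase-reporter parasites were treated for a single generation at 37 C. Luminescence after adding detection reagent served as the growth measure.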
NS1 function inh: influenza NS1 inhibition; Potency, µM (doses to about 46.1 µM), for inactives: at the top dose activity, positive = more growth; 270,000 tested, 0.4% active; calls by dose curve; note: actives are rising curves; nearly all actives have a fitted effect of over 50% in size
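Recovery from NS1-induced slow growth read by OD600 in budding yeast switched to galactose assay medium (pH 6.0, -URA) at 1:100 dilution. Compound 23 nl per well; the matching strain lacking NS1 serves as control.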
Sm TGR block: S. mansoni TGR enzyme inhibition; Q962Y6; purified TGR, DTNB reduction, TNB absorbance 405 nm; Potency, µM (top dose mostly 114 µM), for inactives: at the top dose activity change, negative = inhibition, most hits filed as inhibitors; 360,000 tested, 3% active; AID 485364; note: % is set by controls: 0 for no effect and ±100 for the full control effect; nearly all actives have a fitted effect of over 60% in size
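TGR 20 nM + NADPH 100 uM (dispensed conc.), cpd preinc 15 min RT; start with NADPH (500 uM addition) then DTNB (15 mM addition). Kinetic TNB absorbance, 405 nm filter. Four-parameter Hill fit across titration.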
* = called active by the depositor; ? = inconclusive; nt = not tested or not shown; [ ] = dose if it differs, or a comment. Only some compounds are listed: those with a hit (about 11% of all), similar ones and a draw of the others. Unless noted, calls come from the whole dose curve; as a rule, active = well fitted curve in the direction sought with a large enough effect; inconclusive = small, poorly fitted or top-dose-only effect, or another doubt; inactive = no such curve, though single readings can be large; an effect the other way counts as inactive or inconclusive. Potency is the fitted concentration of half-maximal effect.

SMILES	AMA1 RON2 block	Pf growth 96h	Pf growth 48h	NS1 function inh	Sm TGR block
S=C(Nc1ccccc1)Nc1cccc(Cl)c1Cl	11%	?	18%	5%	nt
COc1cc(/C=C(\C#N)c2nc3ccc(C)cc3[nH]2)ccc1OCc1ccc(C)cc1	nt	nt	nt	nt	7%
CC(C(=O)NC1CCCC1)N1CCN(S(=O)(=O)c2ccc(C(C)(C)C)cc2)CC1 (stereo unspecified)	8%	1.5µM*	1.5µM*	nt	-8%
O=C(Cc1ccc(Cl)cc1)NCC(=O)N1CCCCCC1	1%	12µM*	?	-9%	-2%
N=c1n(CCN2CCCCC2)c2ccccc2n1CC(O)c1cccc(Br)c1 (stereo unspecified)	-1%	0.74µM*	0.59µM*	0%	5%
CCCCOC(=O)C1[C@H]2C(=O)N(c3ccccc3CC)C[C@]23C=C[C@H]1O3 (stereo partly specified)	0%	?	?	6%	-31%
COc1cc(/C=N/NC(=O)C(=O)/C=C2\NC3(CCCC3)Cc3ccccc32)ccc1O	2%[2.32 µM]	?	?	5%	-8%
Cc1ccc(C)c2[nH]c(=O)c(C(c3nnnn3CCc3ccccc3)N3CCOCC3)cc12 (stereo unspecified)	35%	46%	?	-7%	-40%
Cc1ccc(Nc2c([N+](=O)[O-])c(=O)n(C)c3ccccc23)cc1	0%	1.7µM*	-19%	-5%	1%
COc1ccc(/C=N\NC(=O)c2cc(O)c(O)c(O)c2)cc1CN1CCN(c2ccc(F)cc2)CC1	-18%	?	4.7µM*	?	-27%
Cc1ccc(C(=O)NNC(=O)C2CCN(S(=O)(=O)c3ccc(C)cc3)CC2)cc1	33%	34%	2.6µM*	-2%	6%
Cc1ccc(N2C(=O)CC(N(CCc3ccccc3)C(=S)Nc3ccc(N(C)C)cc3)C2=O)cc1 (stereo unspecified)	-5%	?	12µM*	?	-13%
Cc1ccc(-c2csc3ncnc(N4CCN(Cc5ccccc5)CC4)c23)cc1	16%	?	?	15%	2%
CC1CCCC(C)N1C(=O)CSc1nnc(-c2ccco2)n1C (stereo unspecified)	12%	?	-29%	nt	-36%
CC(=O)Nc1nonc1-c1nnc(SCc2ccc(Cl)cc2)n1C	nt	nt	nt	nt	-3%
COC(=O)NNC(=O)C12CC3CC(CC(C3)C1)C2	-18%	4.1µM*	3%	10%	0%
Cc1ccc(S(=O)(=O)N2CCC(C(=O)Nc3ccc(S(=O)(=O)N4CCCC4)cc3)CC2)cc1C	18%	?	12µM*	nt	2%
O=C(Cc1ccccc1)Nc1c[nH]c(=O)[nH]c1=O	-19%	?	4%	13%	-2%
C[C@H](CO)N1C[C@H](C)[C@@H](CN(C)C(=O)Nc2ccc3c(c2)OCO3)Oc2ccc(NC(=O)CCN3CCOCC3)cc2C1=O	-3%	nt	nt	nt	nt
COCCNC(=O)C1CC(=O)N(C2CCCCC2)C1 (stereo unspecified)	0%	-1%	24%	-3%	-11%
O=C(CCl)Nc1c[nH]c(=O)[nH]c1=O	1%	8%	1.7µM*	1%	?
Nc1c(C(=O)OC2CCCCC2)c2nc3ccccc3nc2n1CC1CCCO1 (stereo unspecified)	18%	13µM*	?	-124%	-1%
CCN(CC)S(=O)(=O)c1cccc(C(=O)NC(Cc2c[nH]c3ccccc23)c2nnc3n2CCC3)c1 (stereo unspecified)	32%	8.3µM*	9.3µM*	-9%	-11%
CO[C@H]1C[C@@H]2CC[C@@H](C)[C@@](O)(O2)C(=O)C(=O)N2CCCC[C@H]2C(=O)O[C@H]([C@H](C)C[C@@H]2CC[C@@H](O)[C@H](OC)C2)CC(=O)[C@H](C)/C=C(\C)[C@@H](O)[C@@H](OC)C(=O)[C@H](C)C[C@H](C)/C=C/C=C/C=C/1C	nt	1.5µM*	1.5µM*	nt	nt
CC(=O)c1ccc(NC(=O)C2CCN(S(=O)(=O)c3ccc4c(c3)CCCN4C(=O)C3CCC3)CC2)cc1	nt	nt	nt	nt	5%
SMILES	AMA1 RON2 block	Pf growth 96h	Pf growth 48h	NS1 function inh	Sm TGR block
NC(N)=NS(=O)(=O)c1ccc(NC(=S)NC(=O)c2ccncc2)cc1	14%	?	9%	6%	20µM*
N#Cc1ccccc1OCC(=O)NNC(=O)CNC(=O)c1ccc(Br)o1	83%	nt	nt	nt	nt
CC(C)[C@@]1(NC(=O)[C@@H]2C=C3c4cccc5[nH]cc(c45)C[C@H]3N(C)C2)O[C@@]2(O)[C@@H]3CCCN3C(=O)[C@H](Cc3ccccc3)N2C1=O	nt	2.3µM*	2.9µM*	?	8.9µM*
Cc1cccc(N(CC(=O)Nc2ccccc2-c2ccccc2)S(=O)(=O)c2ccccc2)c1C	-18%	8%	8.3µM*	?	23%
Cc1ccc(-n2nc3c(c2NC(=O)CC(C)C)CS(=O)C3)cc1 (stereo unspecified)	2%	-15%	1%	3%	50µM*
CCCCN(C(=O)c1nn(C)c(=O)c2ccccc12)c1c(N)n(CC(C)C)c(=O)[nH]c1=O	-17%	13%	-18%	nt	-9%
OC(Cn1cncn1)c1ccc(Cl)cc1Cl (stereo unspecified)	0%	11%	6%	-120%	0%
O=C(COC(=O)c1cc(-c2ccccc2)nc2c(Cl)cccc12)c1ccc(F)cc1	nt	nt	nt	nt	-3%
C=CCn1nnnc1SCC(=O)Nc1ccc(OC)cc1	-9%	-37%	39%	0%	-2%
C/C(=N\O)c1ncc(C(F)(F)F)cc1Cl	19%	22%	11%	1%	-1%
Cc1cccc(C)c1C(=NCCCN(C)C)c1ccccc1	-7%	4.7µM*	9.3µM*	-7%	5%
CC(Sc1ccc(Cl)cc1)C(=O)Nc1ccccc1-c1ccccc1 (stereo unspecified)	-2%[11.6 µM]	-2%	2.3µM*	8%	-5%
CN(C)S(=O)(=O)c1ccc(NC(=O)N2CCN(c3ccccc3Cl)CC2)cc1	-9%	?	13µM*	6%	3%
COc1ccc(S(=O)(=O)N2CCCC(C(=O)NCc3ccc(F)cc3)C2)cc1 (stereo unspecified)	0%	2%	1%	-15%	4%
CCN(CC)CCn1c(=S)[nH]c2cc(Cl)ccc2c1=O	9%	16%	-27%	-5%	9%
CCC(=O)OC1C(N(C)C)CC(C)O[C@H]1O[C@H]1[C@H](C)[C@@H](O[C@H]2CC(OC)[C@@H](O)C(C)O2)[C@H](C)C(=O)O[C@@H](CC)[C@](C)(O)[C@@H](O)[C@H](C)C(=O)[C@@H](C)C[C@]1(C)O (stereo partly specified)	nt	7.6µM*	-16%	nt	nt
COc1ccc(Nc2c(-c3ccc(F)cc3)nc3nc(C)cc(C)n23)cc1	-26%	nt	nt	nt	nt
O=c1c(Cl)c(Cl)cnn1Cc1ccc(F)cc1	-4%	?	-19%	-3%	20µM*
